The results in this text go back to the supplement of paper PMC12636033.

± gives the standard deviation of the averaged measurements. In all, about 33,000 sequences were measured (“E-score (rank enrichment, -0.5 to 0.5)”: median about -0.0028, highest 2% from about 0.23 on). Many of the other results were omitted from the sample, so the highest values are more common in it than they were.

The assay deals with 2Sb-muMax20 (muMax20 with two 1,3-bis(methyl)benzene Cys staples, A13C/A17C and Q88C/A92C, C-terminal Lys). As to the kind of experiment: PBM 8-mer E-score (E-score (rank enrichment, -0.5 to 0.5)); higher = stronger preferential binding. On the procedure:
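Protein binding microarray (universal PBM chip covering all 10-mers in fixed probe flanks) with chemically synthesized human Max(13-93) bHLH-LZ analogs (not full-length Max) bearing noncanonical residues (hArg, Tha, Aib, Nle at 65) and aromatic Cys staples. Read-out per 8-mer (and its reverse complement): E-score (rank-based enrichment, -0.5 to 0.5) and Z-score of median probe intensity.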
With ATTTGTTG, the “PBM 8-mer E-score” value was 0.232 ± 0.0078.

Turning to AGAAACAT, the “PBM 8-mer E-score” value was determined as 0.0919 ± 0.038.

On to CTCCCCTA, for which the “PBM 8-mer E-score” value is 0.182 ± 0.019.

On to GGCGCGAC, for which the “PBM 8-mer E-score” value was determined as -0.163 ± 0.064.

Turning to GACCCATA, the “PBM 8-mer E-score” value worked out at 0.23906 ± 6.4e-05.

Consider ATGGGGTC, for which the “PBM 8-mer E-score” value worked out at 0.0475 ± 0.043.

As to ACCGAGAG, the “PBM 8-mer E-score” value was found to be -0.0606 ± 0.0036.

Regarding CGCTAATA, the “PBM 8-mer E-score” value was 0.0712 ± 0.011.

Turning to AAACGACT, the “PBM 8-mer E-score” value was 0.24 ± 0.023.

Take AAGAGGCC: the “PBM 8-mer E-score” value is -0.129 ± 0.067.

For the sequence AGCGATCC, the “PBM 8-mer E-score” value was -0.145 ± 0.057.

In the case of CTGCATTA, the “PBM 8-mer E-score” value was 0.0983 ± 0.0036.

Take ATCTGTCG: the “PBM 8-mer E-score” value is 0.089 ± 0.014.

Take ACGCTGAC: the “PBM 8-mer E-score” value stood at -0.0415 ± 0.018.

With CCAATCTC, the “PBM 8-mer E-score” value is 0.256 ± 0.024.

For CGTAGGAC, the “PBM 8-mer E-score” value was determined as -0.224 ± 0.05.

For the sequence CGAAATTA, the “PBM 8-mer E-score” value is -0.0924 ± 0.033.

With CCCGTCGA, the “PBM 8-mer E-score” value was found to be -0.109 ± 0.064.

With ACAACAAA, the “PBM 8-mer E-score” value worked out at 0.189 ± 0.045.

On to AAACACGC, for which the “PBM 8-mer E-score” value is 0.0985 ± 0.012.

On to CGTCTCCA, for which the “PBM 8-mer E-score” value came to -0.0564 ± 0.02.

For the sequence AATTCCAG, the “PBM 8-mer E-score” value turned out to be 0.0496 ± 0.043.

On to CCATACCG, for which the “PBM 8-mer E-score” value is 0.0521 ± 0.016.

With ATCAAGCA, the “PBM 8-mer E-score” value is -0.0166 ± 0.023.

Consider CTCCCACC, for which the “PBM 8-mer E-score” value came to 0.27 ± 0.025.

As for CATGATTC, the “PBM 8-mer E-score” value amounted to 0.0849 ± 0.046.

Turning to AACGTGGA, the “PBM 8-mer E-score” value is 0.0893 ± 0.031.

For the sequence GTTGATTA, the “PBM 8-mer E-score” value stood at 0.259 ± 0.0094.

CAGGACCA: the “PBM 8-mer E-score” value was -0.196 ± 0.036.

CATTATGG: the “PBM 8-mer E-score” value is 0.0682 ± 0.009.

In the case of CTTACACC, the “PBM 8-mer E-score” value was found to be -0.035 ± 0.078.

For GACTACTA, the “PBM 8-mer E-score” value stood at 0.123 ± 0.086.

For the sequence AATAATAG, the “PBM 8-mer E-score” value was 0.146 ± 0.0061.

Take CGGAATGC: the “PBM 8-mer E-score” value was -0.00566 ± 0.015.

With ACACTGCA, the “PBM 8-mer E-score” value is -0.0884 ± 0.039.

For GGCCAAAC, the “PBM 8-mer E-score” value is -0.0918 ± 0.032.

For ACAACCCT, the “PBM 8-mer E-score” value amounted to -0.0652 ± 0.072.

ACCTGATC: the “PBM 8-mer E-score” value is -0.0825 ± 0.031.

On to CTTAGCTA, for which the “PBM 8-mer E-score” value was -0.0391 ± 0.023.

For the sequence TACATAAA, the “PBM 8-mer E-score” value came to 0.242 ± 0.046.

ACACGTGT: the “PBM 8-mer E-score” value was determined as 0.396 ± 0.015.

Take AAGTTAGC: the “PBM 8-mer E-score” value is 0.00664 ± 0.0061.

For CATACAAG, the “PBM 8-mer E-score” value was 0.0617 ± 0.023.

In the case of CAGCTGAA, the “PBM 8-mer E-score” value came to -0.0746 ± 0.0082.

In the case of AGTAGCAC, the “PBM 8-mer E-score” value stood at 0.0432 ± 0.033.

Turning to ATCCCCTG, the “PBM 8-mer E-score” value was 0.114 ± 0.01.

As for CCCGTGTC, the “PBM 8-mer E-score” value was -0.222 ± 0.044.

As to ACCCCATG, the “PBM 8-mer E-score” value came out at 0.253 ± 0.019.

Regarding AAAGAGGG, the “PBM 8-mer E-score” value was 0.0479 ± 0.037.

With AGGACAGG, the “PBM 8-mer E-score” value is -0.1548 ± 0.00025.

On to GCATGTTA, for which the “PBM 8-mer E-score” value worked out at 0.165 ± 0.072.

Regarding CACATTAG, the “PBM 8-mer E-score” value was -0.00967 ± 0.014.

Regarding GTCCCCAC, the “PBM 8-mer E-score” value was 0.0697 ± 0.074.

As for ATTAATAC, the “PBM 8-mer E-score” value was found to be 0.241 ± 0.012.

Consider AATATCCC, for which the “PBM 8-mer E-score” value stood at 0.245 ± 0.056.

As to GGAACACC, the “PBM 8-mer E-score” value is -0.18 ± 0.026.

On to CCAAAACG, for which the “PBM 8-mer E-score” value is -0.0328 ± 0.043.

For CTATTACA, the “PBM 8-mer E-score” value was 0.14 ± 0.041.

As for TGCCCGAA, the “PBM 8-mer E-score” value was -0.0214 ± 0.05.

Turning to ACACGCGG, the “PBM 8-mer E-score” value was 0.145 ± 0.026.

As to AAATAGTA, the “PBM 8-mer E-score” value was determined as 0.175 ± 0.0028.

For TCAGCCGA, the “PBM 8-mer E-score” value came to -0.258 ± 0.094.

On to ATACAAAC, for which the “PBM 8-mer E-score” value is 0.182 ± 0.056.

As for GGACACAA, the “PBM 8-mer E-score” value came to 0.238 ± 0.045.

In the case of ATAAACAA, the “PBM 8-mer E-score” value stood at 0.157 ± 0.019.

For the sequence CATGCAAG, the “PBM 8-mer E-score” value came to 0.0851 ± 0.0044.

With TGGGTACA, the “PBM 8-mer E-score” value was -0.0341 ± 0.055.

As to AGGTGGAA, the “PBM 8-mer E-score” value came to -0.00713 ± 0.04.

For CAATAGGG, the “PBM 8-mer E-score” value was found to be 0.0594 ± 0.051.

For the sequence ATTGATCA, the “PBM 8-mer E-score” value is 0.0679 ± 0.039.

With ATATGATA, the “PBM 8-mer E-score” value amounted to 0.257 ± 0.058.

Take AATGCTTG: the “PBM 8-mer E-score” value was determined as -0.00273 ± 0.049.

As for AGTTTATC, the “PBM 8-mer E-score” value is 0.182 ± 0.027.

Turning to CTATTAGC, the “PBM 8-mer E-score” value was 0.0397 ± 0.078.

Regarding ACGCCCCT, the “PBM 8-mer E-score” value was 0.109 ± 0.11.

With CACATTCC, the “PBM 8-mer E-score” value was -0.108 ± 0.075.

With AGGGGTAA, the “PBM 8-mer E-score” value was 0.202 ± 0.014.

As for GGCATTAA, the “PBM 8-mer E-score” value turned out to be -0.00398 ± 0.043.

As for ATTTGGGG, the “PBM 8-mer E-score” value was 0.267 ± 0.0073.

As to ACCCCATA, the “PBM 8-mer E-score” value was determined as 0.147 ± 0.013.

Regarding AGTTGGGG, the “PBM 8-mer E-score” value was determined as 0.235 ± 0.015.

Take AGCCCCGG: the “PBM 8-mer E-score” value was -0.0543 ± 0.054.

CTCCCCAA: the “PBM 8-mer E-score” value is 0.309 ± 0.072.

For TACAAACA, the “PBM 8-mer E-score” value was -0.0196 ± 0.043.

Consider AATATATG, for which the “PBM 8-mer E-score” value stood at 0.3 ± 0.004.

For the sequence GAAGGTAA, the “PBM 8-mer E-score” value turned out to be 0.0664 ± 0.084.

Regarding ATACTTTA, the “PBM 8-mer E-score” value came out at 0.254 ± 0.079.
